# Results published in PubChem BioAssay.
# Activity calls are given as the source filed them.
# Key:
# Albumin (Bos taurus) = Albumin (Bos taurus) (UniProt P02769); test: bovine serum albumin binders on microarray, profiling panel, artefact control for SMM control protein annotation, biochemical, small-molecule microarray, Alexa647 label, 635/667 nm fluorescence (AID 1118); details: BSA-A647 binding, fluorescence 635 nm, higher = more signal;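 further: score merges 667 nm emission intensity and signal-to-noise per printed compound spot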
# [1] = small-molecule microarray binders of probe aXIP, primary screen, biochemical, NeuroSMM set, 635/667 nm fluorescence (AID 1119); details: higher = more signal, called active from +8 up or from −8 down;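 further: probe is the protein aXip251-270 applied at 1 µg/mL to compound-printed slides; binding of probe to printed compounds measured as 667 nm fluorescence plus signal to noise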
# [2] = small-molecule binders of probe aNOTCH3, primary screen, biochemical, small-molecule microarray, 635/667 nm fluorescence (AID 1120); details: higher = more signal;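 further: probe is a biotin-tagged antibody raised against NOTCH3 rather than NOTCH3 protein; score merges spot fluorescence near 667 nm with spot signal to noise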
# [3] = small-molecule binders of probe aNOTCH2, primary screen, biochemical, small-molecule microarray, 635/667 nm fluorescence (AID 1121); details: higher = more signal;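 further: score merges feature fluorescence read at 667 nm with its signal to noise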
# [4] = target: Carbonic anhydrase 2 (Homo sapiens) (UniProt P00918); test: CAII small-molecule binders, profiling panel, biochemical, small-molecule microarray, Alexa647-labelled CAII (AID 1122); details: CAII-A647 binding fluorescence, higher = more signal
# [5] = COS7 lysate on small-molecule microarray, probe aHis, 635 nm (AID 1123); details: COS7 cell lysate, fluorescence, higher = more signal;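 further: z-score combines 667nm fluorescence intensity with signal-to-noise per printed compound spot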
# [6] = compound binding in COS7 lysate, probe aLAP1, primary screen, cell lysate, small-molecule microarray (AID 1124); details: probe aLAP1, fluorescence, higher = more signal;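 further: lysate comes from COS7 cells expressing LAP1 and is applied at 0.3 µg/mL; score merges spot fluorescence near 667 nm with signal-to-noise over triplicate slides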
# Sam68 (KHDRBS1) = test: Sam68 small-molecule binders, primary screen, biochemical, small-molecule microarray, 635 nm fluorescence (AID 1125); details: small-molecule microarray binding, higher = more signal;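 further: score merges 667 nm channel intensity with signal to noise over triplicate slides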
# [7] = system: Chordin-like protein 2 (CHRDL2); test: CHRDL2 small-molecule binders, primary screen, biochemical, small-molecule microarray, 635 nm fluorescence (AID 1126); details: small-molecule microarray binding, fluorescence 635 nm; higher = more signal;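 further: printed compound slides probed with Chrdl2 protein at 4 µg/mL for 1 h at 4 C; score merges 667 nm emission intensity with signal to noise over three replicate slides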
# [8] = target: Concanavalin-A (Canavalia ensiformis) (UniProt P02866); test: ConA small-molecule binders, primary screen, artefact control for SMM control protein annotation, biochemical, small-molecule microarray, Alexa647 label, 635 nm (AID 1127); details: ConA-A647 binding fluorescence, higher = more signal;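 further: z combines 667 nm emission intensity with signal-to-noise across three replicate slides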
# [9] = anti-His antibody binders, primary screen, artefact control for SMM control protein annotation, biochemical, small-molecule microarray, 635 nm fluorescence (AID 1128); details: anti-His Alexa647 antibody binding, higher = more signal;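 further: score merges feature fluorescence with signal-to-noise for each printed compound spot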
# [10] = system: Human papillomavirus type 1a E7 protein (residues 1-88); test: HPV1a E7 small-molecule binders, primary screen, biochemical, small-molecule microarray, residues 1-88, 635 nm (AID 1129); details: small-molecule microarray binding, fluorescence 635 nm; higher = more signal
# [11] = target: Focal adhesion kinase 1 (Homo sapiens) (UniProt Q05397); test: small-molecule microarray binders of FAK, primary screen, biochemical, 635/667 nm fluorescence, BSA, DTT (AID 1130); details: PTK2 binding, 635 nm fluorescence, higher = more signal;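 further: composite of spot emission at 667 nm and signal to noise over triplicate slides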
# [12] = system: Fibrinogen (Alexa647-labelled); test: fibrinogen binders on compound microarrays, profiling panel, artefact control for SMM control-protein annotation, biochemical, small-molecule microarray, 635/667 nm fluorescence (AID 1131); details: fibrinogen-A647 binding fluorescence, higher = more signal;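 further: z-score merges 667 nm fluorescence with per-spot signal-to-noise over triplicate slides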
# [13] = target: Follistatin (Homo sapiens) (UniProt P19883); test: follistatin binders on small-molecule microarrays, primary screen, biochemical, small-molecule microarray, 635/667 nm fluorescence (AID 1132); details: FST binding, 635 nm fluorescence, higher = more signal
# [14] = target: Fibroblast growth factor 2 (Homo sapiens) (UniProt P09038); test: FGF2 binders on small-molecule microarrays, primary screen, biochemical, small-molecule microarray, 635/667 nm fluorescence (AID 1133); details: small-molecule microarray binding, FGF2, fluorescence 635/667; higher = more signal
# [15] = mitochondrial membrane potential change in A549 cells, profiling panel, cell-based, JC-1 fluorescence, basal, 24 h, 100 nL (AID 1138); details: higher = more signal;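 further: A549 lung adenocarcinoma cells under basal conditions with no added stimulus; test concentration not given here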
# Lefty1 = Lefty1 binders on small-molecule microarrays, primary screen, biochemical, small-molecule microarray, 635/667 nm fluorescence (AID 1139); details: small-molecule microarray binding, fluorescence 635/667; higher = more signal
# [16] = system: wheat germ agglutinin (Triticum aestivum), Alexa647-labelled; test: wheat germ agglutinin binders on compound microarrays, profiling panel, artefact control for SMM control-protein annotation, biochemical, small-molecule microarray, 635/667 nm fluorescence (AID 1140); details: WGA-A647 binding, 635 nm fluorescence, higher = more signal;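 further: score merges 667 nm feature emission with signal to noise over triplicate slides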
# [17] = target: Luciferin 4-monooxygenase (Photinus pyralis) (UniProt P08659); test: firefly luciferase enzyme inhibitors, primary screen, biochemical, luminescence, purified enzyme, 2006 set (AID 1141); details: SteadyGlo luminescence, 30 min, higher = more signal, called active from +8 up or from −8 down;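 further: cell-free assay with purified firefly luciferase at 100 ng per well in PBS; test concentration not given here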
# Chain of Luciferin 4-monooxygenase (Photinus pyralis) (P08659 whole entry, looked up): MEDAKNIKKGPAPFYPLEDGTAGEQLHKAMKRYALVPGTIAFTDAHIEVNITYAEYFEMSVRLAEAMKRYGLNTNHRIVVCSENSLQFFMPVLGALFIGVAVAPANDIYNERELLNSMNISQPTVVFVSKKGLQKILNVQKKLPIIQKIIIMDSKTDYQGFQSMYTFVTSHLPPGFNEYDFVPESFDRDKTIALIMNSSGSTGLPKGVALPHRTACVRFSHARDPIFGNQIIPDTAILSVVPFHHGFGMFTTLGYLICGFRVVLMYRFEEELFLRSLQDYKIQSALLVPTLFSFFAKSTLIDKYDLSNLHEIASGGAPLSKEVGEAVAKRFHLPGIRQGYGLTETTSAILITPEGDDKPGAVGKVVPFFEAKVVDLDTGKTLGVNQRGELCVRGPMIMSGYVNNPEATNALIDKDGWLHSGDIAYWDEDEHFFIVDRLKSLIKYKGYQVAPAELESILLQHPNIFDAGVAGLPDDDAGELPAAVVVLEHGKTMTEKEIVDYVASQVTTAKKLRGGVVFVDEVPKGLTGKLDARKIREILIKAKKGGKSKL
# Chain of Concanavalin-A (Canavalia ensiformis) (P02866 whole entry, looked up): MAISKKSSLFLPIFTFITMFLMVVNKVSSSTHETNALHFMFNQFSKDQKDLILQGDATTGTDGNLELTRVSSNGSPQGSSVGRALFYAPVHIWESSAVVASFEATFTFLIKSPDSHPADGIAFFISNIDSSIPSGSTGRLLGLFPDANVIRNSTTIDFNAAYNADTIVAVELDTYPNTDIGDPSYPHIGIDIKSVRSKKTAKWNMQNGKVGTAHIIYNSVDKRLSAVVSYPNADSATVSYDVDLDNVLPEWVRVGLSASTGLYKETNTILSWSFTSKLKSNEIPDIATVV
# Chain of Focal adhesion kinase 1 (Homo sapiens) (Q05397 whole entry, looked up): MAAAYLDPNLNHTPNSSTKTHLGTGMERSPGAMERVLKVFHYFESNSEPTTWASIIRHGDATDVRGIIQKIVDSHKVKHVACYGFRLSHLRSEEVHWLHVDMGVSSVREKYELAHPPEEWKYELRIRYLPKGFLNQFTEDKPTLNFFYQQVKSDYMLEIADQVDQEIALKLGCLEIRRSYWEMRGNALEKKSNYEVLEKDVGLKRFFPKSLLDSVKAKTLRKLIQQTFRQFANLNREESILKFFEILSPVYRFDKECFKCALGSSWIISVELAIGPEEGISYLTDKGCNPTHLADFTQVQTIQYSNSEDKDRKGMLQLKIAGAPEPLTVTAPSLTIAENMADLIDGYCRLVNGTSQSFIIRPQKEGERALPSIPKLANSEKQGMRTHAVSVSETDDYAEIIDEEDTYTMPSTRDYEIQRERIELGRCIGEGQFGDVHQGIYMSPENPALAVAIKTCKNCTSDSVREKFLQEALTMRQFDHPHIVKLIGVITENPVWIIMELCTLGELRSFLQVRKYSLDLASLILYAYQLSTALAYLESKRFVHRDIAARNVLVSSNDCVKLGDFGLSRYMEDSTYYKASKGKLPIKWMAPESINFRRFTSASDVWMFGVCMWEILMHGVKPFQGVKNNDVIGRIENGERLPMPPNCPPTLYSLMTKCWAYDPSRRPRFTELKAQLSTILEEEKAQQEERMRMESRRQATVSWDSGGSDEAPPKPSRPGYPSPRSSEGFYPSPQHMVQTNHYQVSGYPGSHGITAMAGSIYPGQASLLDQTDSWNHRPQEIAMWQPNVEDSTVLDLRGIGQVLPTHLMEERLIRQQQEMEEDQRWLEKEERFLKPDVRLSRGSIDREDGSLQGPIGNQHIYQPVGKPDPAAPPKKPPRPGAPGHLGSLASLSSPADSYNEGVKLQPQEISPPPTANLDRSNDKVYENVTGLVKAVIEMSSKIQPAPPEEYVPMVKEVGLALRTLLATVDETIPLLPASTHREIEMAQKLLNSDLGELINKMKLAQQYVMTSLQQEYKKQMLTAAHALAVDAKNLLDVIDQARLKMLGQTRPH
# Chain of Albumin (Bos taurus) (P02769 whole entry, looked up): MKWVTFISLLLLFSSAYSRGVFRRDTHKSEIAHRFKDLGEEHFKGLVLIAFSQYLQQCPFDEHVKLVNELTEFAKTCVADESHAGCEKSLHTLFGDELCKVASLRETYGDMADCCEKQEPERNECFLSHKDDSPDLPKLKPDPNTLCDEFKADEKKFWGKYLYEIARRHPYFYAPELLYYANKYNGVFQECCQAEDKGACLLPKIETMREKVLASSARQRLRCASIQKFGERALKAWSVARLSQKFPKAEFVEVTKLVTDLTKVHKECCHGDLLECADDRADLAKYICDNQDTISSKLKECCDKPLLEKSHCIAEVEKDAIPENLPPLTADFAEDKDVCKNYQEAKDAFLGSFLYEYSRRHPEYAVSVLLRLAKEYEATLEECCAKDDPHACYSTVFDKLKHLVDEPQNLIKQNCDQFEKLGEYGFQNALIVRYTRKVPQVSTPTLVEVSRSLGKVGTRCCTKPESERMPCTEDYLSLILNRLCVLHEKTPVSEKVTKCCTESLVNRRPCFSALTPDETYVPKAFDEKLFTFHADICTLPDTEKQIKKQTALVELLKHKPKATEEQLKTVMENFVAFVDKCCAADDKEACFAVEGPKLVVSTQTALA
# Chain of Fibroblast growth factor 2 (Homo sapiens) (P09038 whole entry, looked up): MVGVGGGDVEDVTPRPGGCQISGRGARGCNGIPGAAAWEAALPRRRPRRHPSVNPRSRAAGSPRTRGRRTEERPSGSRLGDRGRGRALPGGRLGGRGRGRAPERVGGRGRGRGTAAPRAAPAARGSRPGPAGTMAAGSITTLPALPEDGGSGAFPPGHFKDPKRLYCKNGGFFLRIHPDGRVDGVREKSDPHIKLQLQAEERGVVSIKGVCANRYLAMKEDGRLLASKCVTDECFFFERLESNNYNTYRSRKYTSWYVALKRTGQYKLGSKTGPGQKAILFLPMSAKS
# Chain of Follistatin (Homo sapiens) (P19883 whole entry, looked up): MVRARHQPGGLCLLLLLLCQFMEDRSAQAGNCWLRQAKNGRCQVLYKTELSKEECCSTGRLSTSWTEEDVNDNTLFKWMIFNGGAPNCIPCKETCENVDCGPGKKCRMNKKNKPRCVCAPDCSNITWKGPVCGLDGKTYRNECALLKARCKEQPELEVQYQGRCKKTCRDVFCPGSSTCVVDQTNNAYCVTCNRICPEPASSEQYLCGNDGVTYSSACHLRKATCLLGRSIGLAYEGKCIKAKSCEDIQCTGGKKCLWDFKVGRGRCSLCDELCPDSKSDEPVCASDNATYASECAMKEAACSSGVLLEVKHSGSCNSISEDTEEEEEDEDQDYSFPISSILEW
SMILES,composite z-score (Albumin (Bos taurus)),composite Z-score [1],composite z-score [2],composite z-score [3],composite z-score [4],composite z-score [5],composite z-score [6],composite z-score (Sam68 (KHDRBS1)),composite z-score [7],composite z-score [8],composite z-score [9],composite z-score [10],composite z-score [11],composite z-score [12],composite z-score [13],composite z-score [14],z-score [15],composite z-score (Lefty1),composite z-score [16],z-score [17]
CC(C)CON=C1C[C@@H](O)[C@@H](O)[C@@H]2[C@@H]3C(=O)N(C(C)(C)C)C(=O)[C@@H]3CC[C@@H]12,-0.708,0.11 (inactive),-0.157,-0.14,-0.488,-0.75,-0.0854,0.845,1.5,-1.21,-0.587,-0.537,-0.577,-0.766,1.39,1.46,-0.832,1.51,-0.804,0.444 (inactive)
COC(=O)[C@@H]1CC[C@H](C)[C@@H](c2ccc(Br)cc2)N1C[C@H](O)CN=[N+]=[N-],0.0539,0.486 (inactive),-0.0219,-0.12,-0.109,0.653,0.475,-0.0747,0.101,-0.35,0.383,-0.459,0.709,0.118,-0.117,0.0395,-0.821,0.17,0.162,-0.169 (inactive)
CCc1cc2c(nc1CC)CCN(CCC(C)=NOC(C)CN1CCCCc3nc(C)c(C)cc31)C2 (stereo not given),0.0846,0.73 (inactive),0.0696,-0.0194,0.467,1.64,0.304,1.28,0.911,1.17,0.575,1.18,-0.048,0.874,1.18,0.557,2.45,0.979,0.439,-0.0579 (inactive)
CCN1C(=O)[C@H]2[C@H]3[C@H](O)[C@H](O)CC(=NOC[C@@H](O)[C@H]4O[C@@H]5OC(C)(C)O[C@@H]5[C@H]4O)[C@@H]3CC[C@H]2C1=O,0.0226,-0.485 (inactive),-0.299,-0.0662,0.343,0.324,-0.203,-0.0334,-0.736,-0.406,-0.072,-0.144,-0.212,-0.0432,0.387,0.383,-0.548,0.0533,-0.0038,-0.819 (inactive)
CCOC(=O)[C@H](CC(C)C)NC(=O)CCC1CC(OC(=O)NCCc2ccc(F)cc2)CC2(CCCC(COC(=O)NCCOC)O2)O1 (stereo not given in full),0.502,0.795 (inactive),-0.0573,-0.171,0.0663,0.5,0.417,1.29,0.515,0.646,0.917,1.04,0.318,0.416,0.839,1.18,-0.382,0.955,0.829,0.958 (inactive)
